Compounds with a hit are over-represented: about 4.3% of the library has one in this group of screens.
SW480 rereplic – inducers of DNA re-replication in SW480 colon cancer cells; SW480 DNA re-replication, Hoechst DNA content imaging, 48 h; Potency, µM (highest dose often 46.1 µM), without a hit: at the top dose re-replication activation, usual class: activators; 1.8% of 340,000 active; also: potency is read from the fitted curve at half-maximal effect; % of control where 0% means no effect; nearly all actives have a fitted effect of over 55% in size
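Readout is total intensity of Hoechst-stained nuclei, excited at 405 nm and collected at 500-530 nm. Compound treatment lasted 48 hr at 37 C in 5% CO2 before staining.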
Giardia killer – kills Giardia lamblia; activity change, % at 7.66 µM, hits read low; 0.15% of 340,000 active; AID 540267; Giardia lamblia trophozoite viability; in the data active = activity change below about -80%; inconclusive = between about -30% and that limit;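 also: parasites exposed to compound for two days anaerobically before the ATP read; % is scaled to controls: 0 for no effect and ±100 for the full control effect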
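Giardia trophozoites, 100 cells per well, were exposed to compounds for 48 hrs at 37 deg C under anaerobic conditions; viability was then read as ATP content by bioluminescence after 15-30 min at room temperature.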
uPA generation – blocks generation of uPA at the cell surface; cell surface uPA generation assay, qHTS; Potency, µM (series often up to 38.3 µM), for the others: top-dose activity change, negative = inhibition, hits mostly inhibitors; 0.31% of 330,000 active; AID 540303; active = well fitted inhibition curve with a large enough effect; inconclusive = small, poorly fitted or top-dose-only effect; inactive = no such curve, though single readings can be large or run the other way; tested in mouse RAW 264.7 cells; also: potency is read from the fitted curve at half-maximal effect; % is scaled to controls: 0 for no effect and ±100 for the full control effect; nearly all actives have a fitted effect of over 55% in size
MCF10A rerep – induces DNA re-replication in MCF 10a normal breast cells; MCF 10A DNA re-replication, Hoechst nuclear intensity, 48 h; Potency, µM (series often up to 46.1 µM), without a hit: at the highest dose activity, positive = re-replication, most hits filed as activators; 2.9% of 350,000 active; AID 624296; also: potency is read from the fitted curve at half-maximal effect; % of control where 0% means no effect; nearly all actives have a fitted effect of over 50% in size
Starred values were filed as active, the others as inactive; [ ] = another dose, or the depositor's remark. Unless noted, calls follow the shape of the dose curve; as a rule, active = well fitted activation curve with a large enough effect; inconclusive = small, poorly fitted or top-dose-only effect; inactive = no such curve, though single readings can be large or run the other way.

CN=c1scc(-c2cccs2)n1/N=C/c1ccccc1O was read as SW480 rereplic 10.5%, Giardia killer inconclusive, uPA generation -8.8% and MCF10A rerep 14.6µM*.
For CCOC(=O)C1CCN(Cc2cc(Cl)c3ccccc3c2O)CC1 the results were SW480 rereplic inconclusive, Giardia killer 6.8, uPA generation -7.4% and MCF10A rerep 18.4µM*.
Screening COc1cccc(C2=CC(c3cccc(OC)c3OC)n3nnnc3N2)c1 (centres undefined) returned SW480 rereplic 0.8%[9.22 µM], Giardia killer inconclusive, uPA generation -12.2% and MCF10A rerep 8.91µM*.
CC1=C(C(=O)Nc2ccccc2)C(c2ccco2)C(C#N)=C(SCC(=O)Nc2cccc(C)c2C)N1 (centres undefined) was read as SW480 rereplic -3.1%, Giardia killer -8.2, uPA generation 10.6% and MCF10A rerep -3.8%.
Screening CC1(C)Cc2ccccc2C2=NNC(=O)C2=N1 returned SW480 rereplic 8.2µM*, Giardia killer 13.1, uPA generation -7.9% and MCF10A rerep inconclusive.
Cc1ccc(S(=O)(=O)N2CCC(c3nc(-c4cccs4)nc4ccccc34)CC2)cc1 was read as Giardia killer -5.7.
COc1cc(C2C3=C(COC3=O)Oc3cc4c(cc32)OCO4)ccc1OC(C)=O (centres undefined) was read as SW480 rereplic 3.66µM*, Giardia killer -1.9, uPA generation -9.5% and MCF10A rerep inconclusive.
For Cn1c(CN2CCCCC2)nc2cc(NC(=O)c3ccc(Cl)cc3)ccc21 the results were SW480 rereplic inconclusive, Giardia killer -15.6 and MCF10A rerep 23.1µM*.
For COc1cc(N2N=C(c3ccccc3)CC2c2ccccc2)c(C=O)cc1C=O (centres undefined) the results were SW480 rereplic 18.5%, Giardia killer -4.0, uPA generation 5.2% and MCF10A rerep inconclusive.
For CC1(C)CC(=O)C=C(NCc2ccc(Cl)c(Cl)c2)C1 the results were SW480 rereplic 0.7%, Giardia killer -9.6, uPA generation -16.4% and MCF10A rerep 0.8%.
`O=C(Nc1ccc(Nc2ccccc2)cc1)c1ccccc1F` gave SW480 rereplic 4.61µM*, Giardia killer -3.6, uPA generation -2.4% and MCF10A rerep inconclusive.
For Clc1ccc(Oc2ncnc3oc(-c4ccccc4)cc23)cc1 the results were SW480 rereplic -0.3%, Giardia killer 10.5, uPA generation 2.0% and MCF10A rerep 5.8µM*.
For CCC1([N+](=O)[O-])COC(c2ccc(Cl)cc2)OC1 (centres undefined) the results were SW480 rereplic -28.1%, Giardia killer 0.9, uPA generation -0.6% and MCF10A rerep -16.9%.
`CC(C)c1ccc(Nc2nnc(SCC(=O)NCC3CCCO3)s2)cc1` (centres undefined) gave SW480 rereplic -4.5%, Giardia killer -17.6, uPA generation inconclusive and MCF10A rerep -0.9%.
Cc1c(CN2CCc3c([nH]c4ccccc34)C2C2CCCCC2)cnn1C (centres undefined) was read as SW480 rereplic 6.0%, Giardia killer 35.6, uPA generation 0.4% and MCF10A rerep 18.4µM*.
Screening Cc1nc(NC(=O)c2cccc(-c3cc4ccccc4oc3=O)c2)ccc1Br returned SW480 rereplic -1.5%, Giardia killer 0.2, uPA generation -1.0% and MCF10A rerep 20.6µM*.
`O=C(Nc1ccc(F)c(Cl)c1)C1CCCCC1` gave SW480 rereplic -0.6%, Giardia killer -5.1, uPA generation -2.4% and MCF10A rerep -5.1%.
`CC(=O)Oc1c(Cl)cc(N(C(C)=O)S(=O)(=O)c2ccccc2)c2ccccc12` gave SW480 rereplic 6.51µM*, Giardia killer 3.0, uPA generation inconclusive and MCF10A rerep inconclusive.
For Cc1cccc(Nc2nc(-c3ccncc3)cs2)c1 the results were SW480 rereplic inconclusive, Giardia killer 5.1, uPA generation inconclusive and MCF10A rerep inconclusive.
`COc1cc2cc(C)nc(Cc3cccc4ccccc34)c2cc1OC` gave SW480 rereplic 5.2%, Giardia killer -6.9, uPA generation 5.5% and MCF10A rerep 13µM*.
Screening Cc1ccccc1C1=C/C(=C(\SS/C(C(=O)c2ccc(OCC(=O)O)c(Cl)c2Cl)=C2\C=C(c3ccccc3C)SS2)C(=O)c2ccc(OCC(=O)O)c(Cl)c2Cl)SS1 returned SW480 rereplic 0.8%, Giardia killer 15.8, uPA generation 5.3% and MCF10A rerep -13.9%.
`O=C(O)CCC(=O)N1CCN(c2nc(-c3ccccc3Cl)c3cc(Br)ccc3n2)CC1` gave SW480 rereplic -0.9%, Giardia killer 6.3, uPA generation -4.1% and MCF10A rerep 20.6µM*.
Screening Cc1ccccc1-c1cccc([C@@H]2C[C@H]3[C@H](CON3C)CN2C(=O)C(C)(C)C)c1 returned SW480 rereplic -14.3%, Giardia killer 17.3, uPA generation 10.6% and MCF10A rerep 14.9%.
For COCCOC(=O)c1[nH]c2c(c1C)C(=O)CC(c1ccc(F)cc1)C2 (centres undefined) the results were SW480 rereplic inconclusive, Giardia killer -12.2, uPA generation inconclusive and MCF10A rerep inconclusive.
Screening c1ccc2c(c1)CCN(C1=Nc3cccc4cccc1c34)C2 returned SW480 rereplic inconclusive, Giardia killer 3.9, uPA generation -15.2% and MCF10A rerep 8.2µM*.
For O=C1C=C(c2ccc3cc[nH]c3c2)C[C@@H](c2ccc3c(c2)OCO3)C1 the results were SW480 rereplic inconclusive, Giardia killer 11.4, uPA generation inconclusive and MCF10A rerep 20.6µM*.
Screening Cc1ccc(-c2nc3cnccn3c2Nc2ccc3c(c2)OCO3)cc1 returned SW480 rereplic -1.5%, Giardia killer 11.5, uPA generation -14.1% and MCF10A rerep 9.1%.
For Cc1onc(-c2c(F)cccc2Cl)c1C(=O)NC1C(=O)N2C1SC(C)(C)C2C(=O)O (centres undefined) the results were SW480 rereplic -5.2% and MCF10A rerep 3.6%.
CC(=O)C1=C(O)CC(c2ccccc2)CC1=NCCc1c(C)[nH]c2ccc(C)cc12 (centres undefined) was read as SW480 rereplic 1.2%, Giardia killer -5.4, uPA generation -3.9% and MCF10A rerep inconclusive.
`Cc1ccccc1SCC(=O)Nc1cc(C(F)(F)F)ccc1N1CCOCC1` gave SW480 rereplic inconclusive, Giardia killer -0.1, uPA generation 15.8% and MCF10A rerep 6.4%.
`COc1ccc(C2=Nn3c(nnc3-c3cccnc3)SC2)cc1OC` gave SW480 rereplic 0.9%, Giardia killer -9.7 and MCF10A rerep 11.4%.
Screening O=S(=O)(c1ccc2c(c1)CCCC2)N1CCN(c2nc(-c3ccccc3)nc3ccccc23)CC1 returned Giardia killer -8.1.
For COc1ccc2nc(SCC(=O)NCC(F)(F)F)[nH]c2c1 the results were SW480 rereplic 6.5%, Giardia killer 1.5, uPA generation -0.2% and MCF10A rerep 0.3%.
For CCOC(=O)N1CCN(C(=O)c2cccc(N3C(=O)NC4CC3(C)Oc3ccc(Cl)cc34)c2)CC1 (centres undefined) the results were SW480 rereplic 13µM*, Giardia killer 5.7, uPA generation -17.3% and MCF10A rerep 16.4µM*.

From PubChem
